ChEMBL document CHEMBL3988442, “University of Dundee, Small-Polar-MMV Screening Library” (2021)
Out of some 69,000 compounds screened, about 420 (0.61%) showed an effect of 50% or more. Only a selection was taken, and strong results are over-represented in it overall.

target: T1, Histidine--tRNA ligase (Leishmania infantum) (UniProt A4I591); assay: Leishmania infantum Histidine tRNA synthetase (LdHisRS); assay type: functional; design: scale not given: in the data most compounds retested in dose-response had high values; settings: 30 µM
T1 sequence (whole entry): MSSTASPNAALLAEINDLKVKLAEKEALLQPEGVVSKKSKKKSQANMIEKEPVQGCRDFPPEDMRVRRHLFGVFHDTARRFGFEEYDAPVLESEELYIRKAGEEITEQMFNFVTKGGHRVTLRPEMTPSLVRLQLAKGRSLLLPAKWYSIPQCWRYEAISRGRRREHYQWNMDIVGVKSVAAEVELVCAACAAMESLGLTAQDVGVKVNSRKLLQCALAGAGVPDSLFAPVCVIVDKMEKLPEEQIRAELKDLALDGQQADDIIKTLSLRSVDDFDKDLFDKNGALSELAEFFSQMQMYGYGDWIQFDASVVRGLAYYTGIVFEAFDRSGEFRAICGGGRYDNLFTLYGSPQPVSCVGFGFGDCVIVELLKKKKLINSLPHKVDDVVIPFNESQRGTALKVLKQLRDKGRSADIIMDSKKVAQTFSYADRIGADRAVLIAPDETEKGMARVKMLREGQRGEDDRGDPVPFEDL

SMILES	Percent Effect
C[C@H](NC(=O)N1CCC(Cc2ccccc2)CC1)C(=O)O	-5%
Cn1cc(Br)cc(NC(=O)CC(C)(C)C)c1=O	95%
Cc1noc([C@H]2COC[C@H]3CN(C(=O)Cc4ccc(F)cc4)C[C@H]32)n1	9.62%
NCc1ccnc(Oc2ccccc2)c1	59%
O=c1c2cnc(N3CCCC3)nc2ccn1-c1cccc(F)c1	13.3%
O=C(c1cnccn1)N1CCN2C[C@H](OCc3ccccc3)C[C@H]2C1	15.1%
Cn1cc(C(=O)N2CCN(c3ccccc3)CC2)ccc1=O	11%
Cc1cc(CNc2ccc3nc(C4CC4)sc3c2)no1	27.6%
CCCC(=O)N1CC[C@@H]2[C@H](CC1)N(Cc1cccnc1)CCS2(=O)=O	17.3%
c1cc2nccc(CC3CCCN(Cc4ncc[nH]4)CC3)c2cn1 (centres undefined)	50%
c1cncc(-c2ccc3c(c2)C2(CC3)CCN(c3nncs3)CC2)c1	53.3%
CCN(Cc1ccc2cccc(O)c2n1)CC1CCCO1 (centres undefined)	74%
Cc1ccc(C(=O)N2CCn3cnc(COCC4CC4)c3C2)cn1	15%
O=C(NC1CC1)[C@@H]1C[C@@H]2CCN(Cc3ccccc3)C[C@H]2O1	23%
COc1cc(N2CC[C@@H]3O[C@@H](c4ccncn4)C[C@H]3C2)ncn1	14.5%
O=C1CC(c2cccc(Cl)c2)c2snc(C(=O)O)c2N1 (centres undefined)	1.72%
CC(C)NC(=O)C1Cc2nc(-c3ccsc3)sc2N1CC1CC1 (centres undefined)	51.4%
Cc1nc(C)n(CC2CCCN2Cc2nc3ccccc3nc2C)n1 (centres undefined)	17.6%
c1ccc(Cn2cc(CNCC3CCCN3c3cccnn3)cn2)cc1 (centres undefined)	53%
CC(C)c1nnc(N2C[C@@H]3CC[C@H](C2)N(CC2CCC2)C3)s1	19.1%
Cc1nc(CN2C[C@@H]3CN(C(=O)c4cnccn4)C[C@@H]3C2=O)cs1	2.94%
c1csc(N2CCN(c3ncnc4sccc34)CC2)n1	27.1%
COCCN1CCO[C@@H]2CN(Cc3sccc3C)C[C@@H]2C1	0.84%

SMILES	Percent Effect
COCc1nc2cc(NCc3cc[nH]n3)ccc2o1	106%
Cc1ncsc1C(=O)N1CC[C@@H]2[C@@H](CC1)OCCN2c1cccnc1	10.5%
NCC1Cc2cc(-c3nccc(N4CCC(O)CC4)n3)cc(F)c2O1 (centres undefined)	51.4%
CN(C[C@@H]1CCC[C@@H]2CN(c3ncccn3)C[C@@H]21)C1CC1	23.3%
COc1ccc2c(c1)CC(NCc1cccc(CO)c1)CC2 (centres undefined)	15.4%
O=C1[C@H]2CN(Cc3ccccc3)C[C@H]2CN1CCN1CCCC1	17.3%
COc1cc(CNCCc2cnn(C)c2)cc2c1OCCO2	24.8%
CCN1C[C@H]2[C@@H](C1)N(S(=O)(=O)c1ccccc1)CC[C@H]2OC	24%
CN(C)C(=O)N1C[C@@H]2CC[C@H](C1)N(S(=O)(=O)c1cccnc1)C2	12.1%
CCCn1nc2c(cc1=O)CN(CC1CCCCO1)CC2 (centres undefined)	79.5%
CC(C)NC(=O)[C@H]1C[C@@H]2[C@@H](C1)OCCN2Cc1ccco1	5.56%
Cc1nnc(N2C[C@H](OCc3cccnc3)[C@H]3OCCC[C@H]32)s1	24.3%
CN(C)CCn1c(=O)oc2ccc(NC(=O)C3CCCO3)cc21 (centres undefined)	53.4%
CNC(=O)[C@@H]1CC[C@@H]2[C@@H](CCN2C(=O)N(C)C)O1	0%
Cc1ccc(NC(=O)Nc2c(O)oc3ccccc3c2=O)cc1C	16.1%
CCS(=O)(=O)NC[C@]12COC[C@H]1CN(CCc1ccccc1)C2	2.63%
COCCN1CCO[C@H]2CN(Cc3cc[nH]n3)C[C@H]21	23.8%
CN(Cc1cccnc1)[C@@H]1CN(Cc2ccccn2)[C@@H]2CCCO[C@H]12	8.33%
CC(C)(C)c1cc(CN2C[C@H]3CC[C@@H]2CN(Cc2cscn2)C3)n[nH]1	11.5%
Cc1ccc(C(F)(F)F)cc1NCC(=O)Nc1c(C)nn(C)c1C	17.8%
CN(C)CCO[C@H]1CN(C(=O)c2cccs2)[C@@H]2COC[C@H]12	10.9%
Cc1cccc(CN2C(=O)CO[C@@H]3CN(Cc4nccn4C)C[C@H]32)c1	17.3%
O=C(C1CCC1)N1CCN(Cc2ccccc2F)[C@H]2CS(=O)(=O)C[C@H]21	23.3%

SMILES	Percent Effect
c1cnc(N2CCN(C3CCC[C@@H]4CN(CC5CC5)C[C@H]34)CC2)nc1 (some centres undefined)	2.86%
FC(F)(F)c1cccc(C2(CNCc3cc[nH]c3)CCOCC2)c1	12.7%
Cn1cc(C(=O)N2C[C@@H]3CN(S(C)(=O)=O)CCO[C@@H]3C2)cn1	7.55%
CCN1CC[C@@]2(C(=O)N3CCCC3)CCN(S(C)(=O)=O)CC[C@@H]12	21.4%
O=C(C1CCOCC1)N1C[C@H]2CCC[C@@]2(COc2ccccn2)C1	0%
OCCN1CCC2(CCc3cc(-c4ccoc4)ccc32)CC1	24%
COc1cccn(CC(=O)N(C)CCOc2cc(C)cc(C)c2)c1=O	105%
Cc1nn(C)cc1C(=O)N1CCC(CSc2ccccc2)C1 (centres undefined)	11%
CNc1nc(C)c(-c2nc(-c3c(C)ncc4c3CCNC4)no2)s1	7.79%
Clc1cc(NCc2nccs2)nc2[nH]ccc12	22.9%
CCc1ccc(C(=O)O)cc1S(=O)(=O)Nc1ccc(=O)n(C)c1	21.4%
c1cc(CN2CCCCC2)cc(NCc2cc[nH]n2)c1	15.8%
O=C(C[C@@H]1COC[C@H]2CN(Cc3ccccc3)C[C@@H]12)N1CCCC1	23.1%
CCC(C)Sc1ncc(-c2c(C#N)c(N)nc3c2COCC3)cn1 (centres undefined)	2.17%
CN1C[C@H]2CN(Cc3cccc(OC(F)(F)F)c3)CCN2C1=O	21.6%
Cn1cccc(NC(=O)NCCOCc2ccccc2)c1=O	22%
Cn1cc(CN2CC[C@@H]3[C@H]2CCC(=O)N3c2ccccc2)cn1	5.56%
CC(=O)N1[C@H](Cn2cncn2)C[C@@H]2CN(Cc3cccnc3)CC[C@@H]21	13.9%
CCC(=O)Nc1cc(Br)cn(C)c1=O	103%
COC[C@@]12CCO[C@@H]1CCN(Cc1ccc(C)s1)C2	-2%
CN(C)S(=O)(=O)N1CC[C@]2(O)CCN(CCc3cccc(F)c3)C[C@@H]2C1	43.4%
CCCSCC(=O)N1C[C@H]2CC[C@@H]1CN(c1ncccn1)C2	4.17%
CC(C)n1nc2c(cc1=O)CN(c1ncnc3ccccc13)CC2	18.9%

SMILES	Percent Effect
COc1ccccc1C1(CNCc2ccc([S+](C)[O-])cc2)CC1 (centres undefined)	12.1%
O=C(O)c1ccccc1C1CCN(C2CCN(c3ccccc3)CC2)C1 (centres undefined)	22.7%
Cn1nc2c(cc1=O)CN(Cc1nnc(-c3ccco3)o1)CC2	76.6%
CC(C(=O)N1CCc2ccccc2C1)N(C)Cc1cscn1 (centres undefined)	3.9%
CS(=O)(=O)N1C[C@@H]2CC[C@H](C1)N(Cc1cscn1)C2=O	15.2%
Cc1cccnc1NC(=O)NCc1ccc(N2CCNC(=O)C2)cc1	84.9%
CCN(CC)CCNC(=O)CCc1c(C)nn(-c2ccc(Cl)cc2)c1C	7.92%
O=C(Cc1ccsc1)N1C[C@H]2CCC[C@@]2(COCc2ccccn2)C1	7.92%
FC1(F)CCN(Cc2ccncc2)CC12CCN(c1cccnc1)C2 (centres undefined)	19.1%
CSc1nsc(SCC(=O)c2cc3c(cc2Cl)NC(=O)C3)n1	13.2%
CCS(=O)(=O)N1CCC2(CC1)CC[C@@]1(C(=O)NC)CN(C(C)=O)C[C@@H]21	19.7%
O=C(c1cccc(F)c1)N1CC[C@@H]2CN(c3ncccn3)CCO[C@@H]2C1	6%
Nc1ccnc(-c2cc(NC3CCNCC3)nc3[nH]ccc23)c1	41%
CCN(CCN(C)C)c1nc(CCN)nc2sc(C)c(C)c12	54%
Nc1ccc(C(=O)N2C[C@@H]3CC[C@H](C2)N(Cc2ccccc2)C3)cn1	9.57%
Cn1ncc2c1NC(=O)CC2c1ccccc1Br (centres undefined)	-2.5%
CC(=O)N1CC[C@H]2OCC[C@@]2(C(=O)NCc2ccco2)C1	13.2%
Cc1nn(CCC#N)c(C)c1[C@@H]1C=C[C@@H](NCc2ccc(F)cc2)C1	25%
CCn1nc2c(cc1=O)CN(Cc1nc(-c3cccs3)no1)CC2	25.9%
O=C(c1ccc2[nH]ccc2c1)N1CCn2cnc(COCC3CC3)c2C1	61.2%
CCOc1nnc(CNC2CCCN(c3ccc(C)nn3)C2)s1 (centres undefined)	54.8%
Cc1cc(C(=O)N2CC[C@@H]3CN(C)S(=O)(=O)[C@@H]3CC2)no1	9.62%
Cc1csc(CNc2cccc(OCCN3CCCC3)c2)n1	23.2%

SMILES	Percent Effect
COC1CCN(C(=O)Cn2cccc(C(F)(F)F)c2=O)C1 (centres undefined)	18.8%
Cn1cccc(NC(=O)NCc2cccc(CO)c2)c1=O	55%
Cc1noc(CN2C[C@H]3CC[C@@H]2CN(C2Cc4ccccc4C2)C3)n1	20.4%
Cc1ccc(NS(=O)(=O)c2cnn(-c3ccccc3)c2)c(C(=O)O)c1	69.6%
CC(=O)N1[C@H](Cn2cncn2)C[C@@H]2CN(CC3CC3)CC[C@@H]21	11.1%
CC(=O)c1c(C)nn(CC(=O)Nc2ccc(Br)cc2)c1C	71.3%
O=C(Cc1cnc(-c2c(Cl)cccc2Cl)s1)N1CCOCC1	64.8%
CC(C)n1nc2c(cc1=O)CN(Cc1nnc(C3CC3)o1)CC2	24.5%
COCCN1CCN(C(=O)c2ccc(COC)o2)[C@H]2CS(=O)(=O)C[C@H]21	21.3%
COc1ccccc1S(=O)(=O)Nc1cnc(O)cc1C	20.5%
CNc1nc(C(=O)N2C[C@H]3CC[C@@H]2CN(C2CCOCC2)C3)cs1	4.17%
Cc1cc(N2CCC(O)CC2)nc(C)n1	13.7%
CNC(=O)[C@H]1C[C@@H]2CCN(Cc3ccc4c(c3)OCO4)C[C@@H]2O1	14.6%
O=C1O[C@@H]2CN(Cc3ccncc3)C[C@@H]2N1CCCN1CCOCC1	-6.67%
CCNC(=O)N1CCc2ccc(NC(=O)NCc3ccsc3)cc21	31.7%
Cc1nccc(-c2cccc(NCC(=O)N3CCNC(=O)C3)c2)n1	14.9%
O=C1CC(c2cccnc2)c2c(c(C(=O)O)cn2-c2ccccc2F)N1 (centres undefined)	20.6%
Cc1ccc(-c2nnc(CN3CCc4cnc(C)nc4C3)o2)cc1	40%
NC(=O)CS(=O)(=O)Cc1csc(-c2ccccc2)n1	53%
CCOc1nnc(CN(C)C2CCCN(c3ccc(C)nn3)C2)s1 (centres undefined)	27%
Cn1nc2c(cc1=O)CN(Cc1nc(-c3ccccn3)no1)CC2	99.1%
CCCn1nc2c(cc1=O)CN(CC(=O)Nc1cc(C)no1)CC2	18.2%
